Test results taken from ChEMBL document CHEMBL2218924, “A broad activity screen in support of a chemogenomic map for kinase signalling research and drug discovery” (Biochem J, 2013).

Assays:
[1] = target: G protein-coupled receptor kinase 5 (Homo sapiens) (UniProt P34947); settings: at 1 µM
[2] = target: Tyrosine-protein kinase Fer (Homo sapiens) (UniProt P16591); settings: at 10 µM
[3] = target: Tyrosine-protein kinase Fes/Fps (Homo sapiens) (UniProt P07332); settings: at 1 µM
[4] = target: Tyrosine-protein kinase Fes/Fps (Homo sapiens) (UniProt P07332); settings: at 10 µM
[5] = target: Tyrosine-protein kinase Fgr (Homo sapiens) (UniProt P09769); settings: at 1 µM
[6] = target: Tyrosine-protein kinase Fgr (Homo sapiens) (UniProt P09769); settings: at 10 µM
[7] = target: Vascular endothelial growth factor receptor 1 (Homo sapiens) (UniProt P17948); settings: at 1 µM
[8] = target: Vascular endothelial growth factor receptor 1 (Homo sapiens) (UniProt P17948); settings: at 10 µM
[9] = target: Receptor-type tyrosine-protein kinase FLT3 (Homo sapiens) (UniProt P36888); settings: at 1 µM
Sequence of Receptor-type tyrosine-protein kinase FLT3 (Homo sapiens) (P36888 whole entry): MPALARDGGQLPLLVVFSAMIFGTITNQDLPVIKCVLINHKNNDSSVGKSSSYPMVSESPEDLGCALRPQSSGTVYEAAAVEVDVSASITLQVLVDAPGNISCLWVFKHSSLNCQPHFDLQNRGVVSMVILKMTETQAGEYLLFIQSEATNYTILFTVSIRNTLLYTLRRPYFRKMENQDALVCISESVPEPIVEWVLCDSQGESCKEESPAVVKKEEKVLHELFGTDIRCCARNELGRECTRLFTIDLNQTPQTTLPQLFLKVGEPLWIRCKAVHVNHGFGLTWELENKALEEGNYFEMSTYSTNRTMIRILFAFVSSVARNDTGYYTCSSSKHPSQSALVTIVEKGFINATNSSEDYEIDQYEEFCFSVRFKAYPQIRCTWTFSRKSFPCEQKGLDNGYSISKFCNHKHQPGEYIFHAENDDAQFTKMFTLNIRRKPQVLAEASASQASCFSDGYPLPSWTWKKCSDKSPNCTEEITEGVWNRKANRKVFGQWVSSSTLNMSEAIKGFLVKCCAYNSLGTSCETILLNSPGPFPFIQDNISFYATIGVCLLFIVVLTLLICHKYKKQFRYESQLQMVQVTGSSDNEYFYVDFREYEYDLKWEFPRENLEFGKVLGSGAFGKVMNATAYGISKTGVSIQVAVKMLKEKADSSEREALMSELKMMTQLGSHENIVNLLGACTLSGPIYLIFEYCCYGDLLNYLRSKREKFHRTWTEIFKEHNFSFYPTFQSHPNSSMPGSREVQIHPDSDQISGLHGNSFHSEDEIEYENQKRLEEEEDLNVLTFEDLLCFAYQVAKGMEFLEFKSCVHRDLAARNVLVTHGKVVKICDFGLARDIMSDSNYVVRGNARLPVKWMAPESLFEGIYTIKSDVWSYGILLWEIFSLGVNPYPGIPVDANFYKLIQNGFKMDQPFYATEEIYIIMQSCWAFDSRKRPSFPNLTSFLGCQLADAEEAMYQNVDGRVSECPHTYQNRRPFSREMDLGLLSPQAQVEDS

[10] = target: Receptor-type tyrosine-protein kinase FLT3 (Homo sapiens) (UniProt P36888); settings: at 10 µM
[11] = target: Vascular endothelial growth factor receptor 3 (Homo sapiens) (UniProt P35916); settings: at 1 µM
[12] = target: Vascular endothelial growth factor receptor 3 (Homo sapiens) (UniProt P35916); settings: at 10 µM
[13] = target: Macrophage colony-stimulating factor 1 receptor (Homo sapiens) (UniProt P07333); settings: at 1 µM
Sequence of Macrophage colony-stimulating factor 1 receptor (Homo sapiens) (P07333 whole entry): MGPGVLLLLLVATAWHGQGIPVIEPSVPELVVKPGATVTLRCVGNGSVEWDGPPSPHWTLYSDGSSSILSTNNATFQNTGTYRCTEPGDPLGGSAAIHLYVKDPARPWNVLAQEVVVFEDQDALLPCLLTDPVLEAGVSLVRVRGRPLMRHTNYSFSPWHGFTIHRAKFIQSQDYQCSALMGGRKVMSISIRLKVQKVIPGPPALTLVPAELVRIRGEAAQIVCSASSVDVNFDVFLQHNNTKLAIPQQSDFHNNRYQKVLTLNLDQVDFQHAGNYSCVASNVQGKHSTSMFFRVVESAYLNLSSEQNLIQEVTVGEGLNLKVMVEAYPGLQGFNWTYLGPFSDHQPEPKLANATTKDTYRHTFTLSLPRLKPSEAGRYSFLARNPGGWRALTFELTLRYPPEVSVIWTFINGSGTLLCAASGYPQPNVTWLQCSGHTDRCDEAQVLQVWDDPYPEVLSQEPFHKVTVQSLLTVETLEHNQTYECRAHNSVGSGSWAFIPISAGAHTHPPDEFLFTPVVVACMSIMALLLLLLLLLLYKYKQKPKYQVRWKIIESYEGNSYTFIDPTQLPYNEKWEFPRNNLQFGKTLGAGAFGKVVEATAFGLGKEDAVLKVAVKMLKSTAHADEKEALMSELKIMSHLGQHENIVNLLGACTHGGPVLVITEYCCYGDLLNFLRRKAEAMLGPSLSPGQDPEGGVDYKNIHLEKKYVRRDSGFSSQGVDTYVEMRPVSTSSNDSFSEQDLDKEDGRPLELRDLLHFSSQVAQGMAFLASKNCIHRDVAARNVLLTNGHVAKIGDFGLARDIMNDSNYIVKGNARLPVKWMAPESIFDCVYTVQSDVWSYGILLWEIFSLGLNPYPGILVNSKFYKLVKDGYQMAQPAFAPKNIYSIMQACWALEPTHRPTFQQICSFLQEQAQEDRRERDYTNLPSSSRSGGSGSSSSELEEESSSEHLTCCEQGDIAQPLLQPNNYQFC

[14] = target: Macrophage colony-stimulating factor 1 receptor (Homo sapiens) (UniProt P07333); settings: at 10 µM
[15] = target: Tyrosine-protein kinase Fyn (Homo sapiens) (UniProt P06241); settings: at 1 µM
[16] = target: Tyrosine-protein kinase Fyn (Homo sapiens) (UniProt P06241); settings: at 10 µM
[17] = target: T1, Mitogen-activated protein kinase kinase kinase kinase 2 (Homo sapiens) (UniProt Q12851); settings: at 1 µM
T1 sequence (whole entry): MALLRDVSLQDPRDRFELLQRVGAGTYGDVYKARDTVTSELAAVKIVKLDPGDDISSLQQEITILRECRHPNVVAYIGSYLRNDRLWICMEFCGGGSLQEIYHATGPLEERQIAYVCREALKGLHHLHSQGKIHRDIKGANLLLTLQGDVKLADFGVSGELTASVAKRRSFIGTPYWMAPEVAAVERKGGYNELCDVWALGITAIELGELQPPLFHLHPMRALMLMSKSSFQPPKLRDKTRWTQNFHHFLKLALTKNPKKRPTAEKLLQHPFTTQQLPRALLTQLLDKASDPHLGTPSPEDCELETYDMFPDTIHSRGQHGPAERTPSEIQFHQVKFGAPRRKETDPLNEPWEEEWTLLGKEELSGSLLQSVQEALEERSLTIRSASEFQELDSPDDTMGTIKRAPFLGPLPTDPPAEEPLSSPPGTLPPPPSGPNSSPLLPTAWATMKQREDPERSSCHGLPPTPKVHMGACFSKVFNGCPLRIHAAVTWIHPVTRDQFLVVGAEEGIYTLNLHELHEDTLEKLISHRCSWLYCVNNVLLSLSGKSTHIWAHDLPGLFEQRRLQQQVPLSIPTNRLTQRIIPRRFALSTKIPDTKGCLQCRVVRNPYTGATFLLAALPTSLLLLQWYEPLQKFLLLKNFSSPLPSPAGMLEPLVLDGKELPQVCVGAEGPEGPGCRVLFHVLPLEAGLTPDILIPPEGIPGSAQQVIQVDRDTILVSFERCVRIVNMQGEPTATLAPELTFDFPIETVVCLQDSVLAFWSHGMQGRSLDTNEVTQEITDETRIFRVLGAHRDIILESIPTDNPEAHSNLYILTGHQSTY

[18] = target: T1, Mitogen-activated protein kinase kinase kinase kinase 2 (Homo sapiens); settings: at 10 µM
[19] = target: G protein-coupled receptor kinase 5 (Homo sapiens) (UniProt P34947); settings: at 10 µM
[20] = target: G protein-coupled receptor kinase 6 (Homo sapiens) (UniProt P43250); settings: at 1 µM
Sequence of G protein-coupled receptor kinase 6 (Homo sapiens) (P43250 whole entry, looked up): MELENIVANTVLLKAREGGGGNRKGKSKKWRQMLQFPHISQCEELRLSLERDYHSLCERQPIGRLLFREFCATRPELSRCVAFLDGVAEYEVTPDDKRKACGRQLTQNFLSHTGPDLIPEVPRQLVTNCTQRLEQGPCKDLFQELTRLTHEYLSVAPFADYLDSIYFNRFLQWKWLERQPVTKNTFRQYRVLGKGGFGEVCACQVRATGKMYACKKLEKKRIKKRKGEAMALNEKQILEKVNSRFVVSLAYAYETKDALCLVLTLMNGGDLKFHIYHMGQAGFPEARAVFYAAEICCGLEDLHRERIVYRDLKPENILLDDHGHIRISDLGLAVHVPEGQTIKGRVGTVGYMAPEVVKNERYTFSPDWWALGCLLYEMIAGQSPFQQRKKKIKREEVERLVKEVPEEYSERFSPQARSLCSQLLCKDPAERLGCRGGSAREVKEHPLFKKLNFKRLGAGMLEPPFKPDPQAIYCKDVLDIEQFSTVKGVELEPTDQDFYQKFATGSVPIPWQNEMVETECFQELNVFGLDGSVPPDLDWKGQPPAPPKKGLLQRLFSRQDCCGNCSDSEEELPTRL

Sequence of Tyrosine-protein kinase Fer (Homo sapiens) (P16591 whole entry, looked up): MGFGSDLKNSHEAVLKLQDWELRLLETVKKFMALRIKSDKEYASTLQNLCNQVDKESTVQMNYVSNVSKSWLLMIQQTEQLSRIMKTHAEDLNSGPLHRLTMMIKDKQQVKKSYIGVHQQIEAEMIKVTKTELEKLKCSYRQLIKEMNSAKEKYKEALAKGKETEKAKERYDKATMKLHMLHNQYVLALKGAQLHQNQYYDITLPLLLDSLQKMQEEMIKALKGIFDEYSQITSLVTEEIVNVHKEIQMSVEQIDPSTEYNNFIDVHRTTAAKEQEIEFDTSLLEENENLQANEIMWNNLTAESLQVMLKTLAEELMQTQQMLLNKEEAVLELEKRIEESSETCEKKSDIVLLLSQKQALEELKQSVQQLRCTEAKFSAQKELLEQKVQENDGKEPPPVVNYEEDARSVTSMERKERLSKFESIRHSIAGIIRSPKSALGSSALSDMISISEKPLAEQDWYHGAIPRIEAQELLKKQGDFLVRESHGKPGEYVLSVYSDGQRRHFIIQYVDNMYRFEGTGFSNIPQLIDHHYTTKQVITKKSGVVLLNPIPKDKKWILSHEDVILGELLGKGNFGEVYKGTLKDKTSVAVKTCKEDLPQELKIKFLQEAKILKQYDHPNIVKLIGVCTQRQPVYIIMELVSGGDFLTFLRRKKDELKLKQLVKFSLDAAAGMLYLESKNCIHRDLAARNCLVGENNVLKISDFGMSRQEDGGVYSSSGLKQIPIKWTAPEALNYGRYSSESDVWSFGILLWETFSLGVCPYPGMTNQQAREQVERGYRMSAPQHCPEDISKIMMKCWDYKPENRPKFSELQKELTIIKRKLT
Sequence of G protein-coupled receptor kinase 5 (Homo sapiens) (P34947 whole entry, looked up): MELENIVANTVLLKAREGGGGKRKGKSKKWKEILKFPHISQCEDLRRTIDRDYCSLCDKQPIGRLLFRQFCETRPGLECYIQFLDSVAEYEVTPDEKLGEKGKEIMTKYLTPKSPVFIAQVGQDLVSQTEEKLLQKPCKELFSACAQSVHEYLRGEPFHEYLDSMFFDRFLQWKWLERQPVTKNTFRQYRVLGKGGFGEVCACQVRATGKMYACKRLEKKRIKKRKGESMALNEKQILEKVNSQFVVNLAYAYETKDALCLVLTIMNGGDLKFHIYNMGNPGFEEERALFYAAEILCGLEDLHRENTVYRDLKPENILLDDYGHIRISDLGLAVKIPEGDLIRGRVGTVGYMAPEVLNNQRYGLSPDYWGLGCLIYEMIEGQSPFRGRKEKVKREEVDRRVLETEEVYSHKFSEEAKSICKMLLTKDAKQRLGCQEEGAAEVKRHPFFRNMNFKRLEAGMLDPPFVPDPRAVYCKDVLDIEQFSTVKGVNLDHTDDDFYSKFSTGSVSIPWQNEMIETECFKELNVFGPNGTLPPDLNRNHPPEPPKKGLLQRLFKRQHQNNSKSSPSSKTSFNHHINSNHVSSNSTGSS
Sequence of Tyrosine-protein kinase Fes/Fps (Homo sapiens) (P07332 whole entry): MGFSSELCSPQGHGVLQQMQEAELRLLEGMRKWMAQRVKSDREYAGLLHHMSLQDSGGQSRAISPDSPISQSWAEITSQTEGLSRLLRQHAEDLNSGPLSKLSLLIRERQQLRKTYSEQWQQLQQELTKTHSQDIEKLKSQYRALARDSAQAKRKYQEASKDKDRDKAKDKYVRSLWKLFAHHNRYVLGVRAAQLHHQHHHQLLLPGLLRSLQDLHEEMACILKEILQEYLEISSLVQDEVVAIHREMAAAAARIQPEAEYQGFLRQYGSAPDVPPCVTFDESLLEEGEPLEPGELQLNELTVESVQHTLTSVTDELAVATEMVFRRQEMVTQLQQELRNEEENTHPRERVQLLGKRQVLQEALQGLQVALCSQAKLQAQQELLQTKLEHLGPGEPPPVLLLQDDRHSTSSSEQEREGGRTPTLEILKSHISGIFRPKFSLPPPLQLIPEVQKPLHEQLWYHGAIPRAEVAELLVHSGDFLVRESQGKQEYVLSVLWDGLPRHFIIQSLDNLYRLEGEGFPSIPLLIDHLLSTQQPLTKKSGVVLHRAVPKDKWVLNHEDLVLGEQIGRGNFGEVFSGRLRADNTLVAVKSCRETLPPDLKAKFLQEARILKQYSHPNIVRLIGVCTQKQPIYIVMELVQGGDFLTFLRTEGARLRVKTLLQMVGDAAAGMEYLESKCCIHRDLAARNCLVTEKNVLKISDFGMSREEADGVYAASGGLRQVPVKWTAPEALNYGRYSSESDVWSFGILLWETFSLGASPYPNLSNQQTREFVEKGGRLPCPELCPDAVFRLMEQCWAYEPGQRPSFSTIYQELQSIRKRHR

**Q.** For `O=C(c1cc2cc(O)ccc2[nH]1)c1cc2cc(O)ccc2[nH]1`, which residual activity [1] is on record?
**A.** 79%

**Q.** For `O=C(Nc1nc2ccccc2n1CCN1CCOCC1)c1cccc([N+](=O)[O-])c1`, which residual activity [1] is on record?
**A.** 107%

**Q.** With `O=C1NC(=O)C(c2cn(CCCO)c3ncccc23)=C1c1cnccn1` as the compound, how does the residual activity [1] read?
**A.** 100%

**Q.** `O=C1Nc2ccc3ncsc3c2/C1=C/c1c[nH]cn1` was tested. Which residual activity [2] did it give?
**A.** 40%

**Q.** What about the residual activity [3] of the same compound?
**A.** 62%

**Q.** What about the residual activity [4] of the same compound?
**A.** 15%

**Q.** And the residual activity [5]?
**A.** 47%

**Q.** And the residual activity [6]?
**A.** 15%

**Q.** And the residual activity [7]?
**A.** 1%

**Q.** What about the residual activity [8] of the same compound?
**A.** 0%

**Q.** What about the residual activity [9] of the same compound?
**A.** 1%

**Q.** What about the residual activity [10] of the same compound?
**A.** 0%

**Q.** And the residual activity [11]?
**A.** 0%

**Q.** What about the residual activity [12] of the same compound?
**A.** 0%

**Q.** What about the residual activity [13] of the same compound?
**A.** 22%

**Q.** And the residual activity [14]?
**A.** 3%

**Q.** And the residual activity [15]?
**A.** 46%

**Q.** What about the residual activity [16] of the same compound?
**A.** 12%

**Q.** And the residual activity [17]?
**A.** 7%

**Q.** What about the residual activity [18] of the same compound?
**A.** 1%

**Q.** And the residual activity [1]?
**A.** 71%

**Q.** And the residual activity [19]?
**A.** 25%

**Q.** `COc1cc2ncnc(Nc3cccc(Cl)c3)c2cc1OC` was tested. Which residual activity [1] did it give?
**A.** 108%

**Q.** Which residual activity [2] does the source give for `COc1cc(OC)c(/C=C2\C(=O)Nc3ccccc32)c(OC)c1` here?
**A.** 94%

**Q.** And the residual activity [3]?
**A.** 102%

**Q.** What about the residual activity [4] of the same compound?
**A.** 92%

**Q.** What about the residual activity [5] of the same compound?
**A.** 86%

**Q.** What about the residual activity [6] of the same compound?
**A.** 76%

**Q.** And the residual activity [7]?
**A.** 92%

**Q.** And the residual activity [8]?
**A.** 94%

**Q.** What about the residual activity [9] of the same compound?
**A.** 83%

**Q.** And the residual activity [10]?
**A.** 72%

**Q.** What about the residual activity [11] of the same compound?
**A.** 76%

**Q.** What about the residual activity [12] of the same compound?
**A.** 74%

**Q.** What about the residual activity [13] of the same compound?
**A.** 87%

**Q.** And the residual activity [14]?
**A.** 69%

**Q.** What about the residual activity [15] of the same compound?
**A.** 70%

**Q.** And the residual activity [16]?
**A.** 68%

**Q.** And the residual activity [17]?
**A.** 95%

**Q.** What about the residual activity [18] of the same compound?
**A.** 86%

**Q.** What about the residual activity [1] of the same compound?
**A.** 101%

**Q.** And the residual activity [19]?
**A.** 99%

**Q.** What about the residual activity [20] of the same compound?
**A.** 89%

**Q.** For `C[S+]([O-])c1ccc(-c2nc(-c3ccc(F)cc3)c(-c3ccncc3)[nH]2)cc1` (stereo unspecified), which residual activity [2] is on record?
**A.** 109%

**Q.** And the residual activity [3]?
**A.** 112%

**Q.** What about the residual activity [4] of the same compound?
**A.** 105%

**Q.** What about the residual activity [5] of the same compound?
**A.** 87%

**Q.** And the residual activity [6]?
**A.** 51%

**Q.** What about the residual activity [7] of the same compound?
**A.** 101%

**Q.** What about the residual activity [8] of the same compound?
**A.** 39%

**Q.** What about the residual activity [10] of the same compound?
**A.** 82%

**Q.** And the residual activity [11]?
**A.** 93%

**Q.** And the residual activity [12]?
**A.** 42%

**Q.** What about the residual activity [13] of the same compound?
**A.** 109%

**Q.** What about the residual activity [14] of the same compound?
**A.** 52%

**Q.** What about the residual activity [15] of the same compound?
**A.** 76%

**Q.** And the residual activity [16]?
**A.** 35%

**Q.** What about the residual activity [17] of the same compound?
**A.** 104%

**Q.** What about the residual activity [18] of the same compound?
**A.** 100%

**Q.** What about the residual activity [1] of the same compound?
**A.** 109%

**Q.** And the residual activity [19]?
**A.** 104%

**Q.** What about the residual activity [20] of the same compound?
**A.** 107%

**Q.** For `O=C1NC(=O)C(c2cn(CCCn3ccnc3)c3ccccc23)=C1Nc1ccccc1`, which residual activity [1] is on record?
**A.** 78%

**Q.** Which residual activity [1] does the source give for `CCCCc1c(-c2ccc(OC)cc2)[nH]c2nccnc12` here?
**A.** 88%

**Q.** Which results are given for `c1cc(-c2cnn3cc(-c4ccc(OCCN5CCCCC5)cc4)cnc23)ccn1`?
**A.** residual activity [3]: 87%; residual activity [4]: 31%; residual activity [5]: 28%; residual activity [6]: 2%; residual activity [7]: 0%; residual activity [8]: 0%; residual activity [9]: 0%; residual activity [10]: -1%; residual activity [11]: 1%; residual activity [12]: 0%; residual activity [13]: 3%; residual activity [14]: 1%; residual activity [15]: 11%; residual activity [16]: 1%; residual activity [17]: 10%; residual activity [18]: 1%; residual activity [20]: 101%
